# HCV inhibitor – inhibitors of hepatitis C virus infection; 340,000 tested, 3.4% active; AID 651820; Potency, µM (highest dose often 41.8 µM), for inactives: at the top dose activity change, negative = inhibition, most hits filed as inhibitors; Huh7.5.1 HCVcc-Cre infection, luciferase reporter, 44 h; active means well fitted inhibition curve with a large enough effect; inconclusive means small, poorly fitted or top-dose-only effect, or another doubt; inactive means no such curve, though single readings can be large or run the other way; further: potency means the concentration at half of the fitted maximal effect; on the % scale 0 is the no-effect control and ±100 the full control effect
#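 1,000 cells/well; 4 h culture; + compound; + HCVcc-Cre (~0.5 moi); 44 h; luciferase substrate, RT 15 min; read 15 sec.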
# Marburg entry inh – blocks Marburg virus binding to or entry into cells. Marburg virus pseudotyped entry inhibition, cell reporter. Potency, µM (doses to about 37.8 µM), inactives show at the top dose activity change, negative = inhibition, actives largely listed as inhibitors. 300,000 tested, 1.8% active; calls by dose curve; tested in HEK293 cells; further: potency means the concentration at half of the fitted maximal effect; on the % scale 0 is the no-effect control and ±100 the full control effect
# LASV entry inh – blocks Lassa virus binding to or entry into cells. Lassa virus pseudotype entry inhibition, cell reporter. Potency, µM (titrated, usually from 37.9 µM), for the others: at the highest dose activity change, negative = inhibition, actives largely listed as inhibitors. 300,000 tested, 1.2% active. AID 540256; calls by dose curve; tested in HEK293 cells; further: potency means the concentration at half of the fitted maximal effect; on the % scale 0 is the no-effect control and ±100 the full control effect; nearly all actives have a fitted effect of over 50% in size
# Cycloheximide cs – counter-screen for Shiga toxin inhibitors: cycloheximide protein synthesis inhibition; cell reporter, cycloheximide protein synthesis inhibition counterscreen; max response, %; 300,000 tested, 12% active; in the data active means max response mostly above about 13%, no sharp cut-off; inactive means mostly below about 14%; further: read at 38.3 µM for the half of the compounds with a filed dose; 0% is about no effect
# FMDV inh – antivirals against foot and mouth disease virus; FMDV antiviral cell-based qHTS; 410,000 tested, 1.2% active; Potency, µM (titrated, usually from 57.9 µM), inactives show at the top dose activity change, negative = inhibition, usual class: inhibitors; calls by dose curve; tested in HEK293T cells; further: read-out not given here; potency means the concentration at half of the fitted maximal effect; on the % scale 0 is the no-effect control and ±100 the full control effect; nearly all actives have a fitted effect of over 45% in size
# Shiga toxin inh – Shiga toxin inhibition | Vero cells, Shiga toxin protein synthesis inhibition reporter | inhibition, % at 38.7 µM | 290,000 tested, 9.2% active | AID 2315; in the data active means inhibition mostly above about 28%, no sharp cut-off; inactive means mostly below about 43%; further: 0% is about no effect
# The depositor's hits bear a star; ? = inconclusive; · = not tested or not shown; + = active, no number; [ ] = remark or other dose. Sampled rows, rich in hits. Any-hit rate of the full collection: about 13%.
SMILES,HCV inhibitor,Marburg entry inh,LASV entry inh,Cycloheximide cs,FMDV inh,Shiga toxin inh
Cc1ccc(NC(=O)Nc2cccs2)nc1,4.6%,?,28.8%,37.8*,50.2%,94.0*
O=Nc1c(O)c2ccccc2c2ccccc12,?,·,·,·,11.2µM*,·
Cc1ccc(C(=O)Nc2ccc(CC(=O)O)cc2)o1,12.3%,-11.3%,-5.2%,8.0,-11.2%,-7.6
Cc1c(C(=O)/C=C/N(C)C)nnn1-c1ccc(F)c(Cl)c1,-18.0%,?,-29.8%[46.1 µM],32.8*,5.9%,75.9*
OC(CNCCC(c1ccccc1)c1ccccc1)COc1ccccc1 (configuration not stated),12.6µM*,?,?,-5.4,-2.0%,-4.6
CCC(=O)c1ccc(N2CCN(S(=O)(=O)c3ccccc3)CC2)c(F)c1,-11.9%,-10.9%[46.1 µM],7.1%[46.1 µM],44.0*,-26.2%,-16.4
CSc1ccc(Cl)c(C(=O)NCCOc2ccccc2)c1,-6.7%,7.3%,-4.2%,26.1*,1.6%,34.3
CCC(=Nc1ccccc1N)c1c(O)[nH]c(=O)[nH]c1=O,16.9%,-29.3%,?,51.8*,45.5%,98.8*
Fc1ccc2c(c1)c1n[nH]c(=S)nc1n2CCc1ccccc1,7.4%,·,·,-2.1,-5.6%,-3.3
NC(=O)c1ccccc1NC(=S)NC(=O)CCc1ccccc1,9.8%,?,?,-2.1,-14.3%,17.1
COCCNC(=O)CSc1nc2ccc(N3CCOCC3)cc2c(=O)n1CCc1ccccc1,9.2%,-10.7%,-29.1%,14.4*,-1.9%,+
Nc1[nH]c(C(=O)c2ccccc2)c(-c2ccc(F)cc2)c1C(=O)NCCc1c[nH]c2ccccc12,·,·,·,·,-13.6%,·
CC(C)c1nn2c(=O)cc(COC(=O)COc3ccccc3F)nc2s1,·,·,-5.5%[46.1 µM],·,-10.0%,·
Nc1nc2nccc(-c3ccc(Cl)cc3)n2n1,15.6%,3.2%[46.1 µM],24.6%,43.8*,11.9%,41.7*
Cc1ccn2cc(C(=O)Nc3ccc4c(c3)OCCO4)nc2c1,-10.9%,?,?,39.7*,·,60.1*
COc1ccc(-c2cc(C(=O)Nc3ccccc3O)c3ccccc3n2)cc1OC,-9.8%,1.1%[46.1 µM],0.0%[46.1 µM],11.5,-26.2%,9.6
CN(CC(=O)Nc1ccc(F)c(F)c1F)C(=O)c1cc(-c2ccncc2)nc2ccccc12,?,?,2.5%,·,-15.2%,·
O=C(COc1ccc2c(-c3ccccc3)cc(=O)oc2c1)NCCCN1CCOCC1,-8.8%,·,·,11.8*,9.4%,23.1
COc1ccc(-c2cc(C(=O)Nc3cc(Br)ccc3O)no2)cc1,15.0%,-14.1%,3.1%,23.0*,47.3%,40.5
COc1cc(/C=C/c2nc(C#N)c(N3CCC(C)CC3)o2)cc(OC)c1OC,·,6.8%[46.1 µM],-14.2%[46.1 µM],·,-11.6%,·
COc1ccc(-c2cc(C)no2)cc1S(=O)(=O)N1CCOc2ccc(Cl)cc21,-1.6%,·,7.6%[46.1 µM],-4.1,12.8%,2.9
Cc1ccc(C(=O)Nc2ccc3c(c2)OCCO3)c(Cl)c1,-16.2%,·,·,-1.7,-57.3%,4.4
CC(=NC(C)c1ccccc1)c1c(O)[nH]c(=O)[nH]c1=O (configuration not stated),11.9%,8.2%,6.7%,-2.0,-9.7%,-9.0
CC(C)c1ccc(OCc2ccc(C(=O)N3CCCC3)o2)cc1,?,9.6%[46.1 µM],-27.5%[46.1 µM],111.0*,5.5%,154.8*
COc1ccc(/C=N/N=C2/NC(=O)C(CC(=O)O)S2)cc1OCc1ccccc1Cl (configuration not stated),32.6%,-26.0%,-12.7%,-1.5,-12.7%,-10.5
SMILES,HCV inhibitor,Marburg entry inh,LASV entry inh,Cycloheximide cs,FMDV inh,Shiga toxin inh
CN(C)/C=C/c1onc(-c2c(F)cccc2Cl)c1C#N,-28.4%,-6.0%[46.1 µM],-10.9%[46.1 µM],27.5*,6.4%,109.0*
C[C@H]1c2cccc(O)c2C(O)=C2C(=O)[C@]3(O)C(O)=C(C(N)=O)C(=O)C(N(C)C)[C@@H]3[C@@H](O)C21 (some centres not stated),·,7.6%,·,·,·,·
c1ccc(-c2csc(Nc3cccnc3)n2)cc1,?,-28.3%[46.1 µM],0.0%,53.7*,29.3%,118.3*
C=CCn1c(/N=C/c2ccc(OC)cc2)nc2ccccc21,11.9%,·,·,-2.3,21.8%,1.3
CC(C)C(=O)Nc1ccc(N2CCOCC2)c(S(=O)(=O)Nc2ccccc2Cl)c1,-24.5%,-23.5%,-27.1%,·,29.5%,·
Cc1ccc(C)c(NC(=O)c2ccccc2NS(=O)(=O)c2cc([N+](=O)[O-])ccc2C)c1,8.91µM*,4.11µM*,?,-1.7,?,-13.1
COc1ccc(-c2cn3nc(SCC(=O)NCC4CCCO4)ccc3n2)cc1 (configuration not stated),-6.9%,·,·,26.2*,2.5%,61.3*
Cc1ccc(S(=O)(=O)N(C)Cc2cc3ccccc3[nH]c2=O)cc1,11.2%,-11.5%,5.9%,6.1,-5.6%,-3.8
O=C(N/N=C1\CC2CC=CC12)c1ccc(O)cc1 (configuration not stated),1.4%,1.1%[46.1 µM],?,29.8*,-7.5%,51.0*
COc1ccc(/C=C/C(=O)N(C(C)C)C(C)C)cc1Br,-5.6%,-2.4%,2.3%,23.7*,32.2%,50.8*
Cc1cc(Cl)cc(Br)c1OCCCNCC(C)O (configuration not stated),-24.8%,?,-6.2%[46.1 µM],-4.0,-20.5%,-5.8
O=C(COC(=O)Cc1c(F)cccc1Cl)NC(=O)Nc1ccccc1F,-10.2%,?,-2.3%,·,-2.2%,·
COc1ccc(N/C=C2/CCCCC2=O)cc1,1.5%,18.7%,?,77.9*,28.3%,129.1*
Cc1csc(NC(=O)C2COc3ccccc3O2)n1 (configuration not stated),-19.2%,4.47µM*,?,13.4*,12.6µM*,22.1
CCC(CC)N1CCN(CC2CC=CCC2)CC1 (configuration not stated),2.9%,-28.3%[46.1 µM],-10.6%,-1.9,-7.0%,-2.7
CN1C(C(=O)NC(C)(C)C)=CC(c2ccc3c(c2)OCO3)=NS1(=O)=O,·,13.2%[46.1 µM],-6.8%[46.1 µM],·,-8.8%,·
COc1ccc(CNc2nc3ccccc3n2Cc2ccc(C)cc2)cc1OC,-8.2%,?,?,-3.9,?,-2.4
CCN(CC)S(=O)(=O)c1ccc2c(c1)nc(-c1ccccn1)n2C,-8.7%,-0.4%[46.1 µM],·,23.4*,26.8%,82.9*
CSc1ccc(CNc2ccc(Cl)cc2)cc1,5.3%,6.4%,-10.7%,26.7*,·,79.3*
COc1ccc(CCN2C(=O)N(c3ccc(F)cc3)C(=O)C2CC(=O)Nc2ccc(OC)cc2)cc1 (configuration not stated),·,?,-20.9%[46.1 µM],·,19.9%,·
Cc1cc(C)c2c(N)c3ccccc3nc2n1,?,?,-19.7%,2.6,-21.4%,72.5
O=C(CCl)NCCNC(=O)c1cc(OCC(F)(F)F)ccc1OCC(F)(F)F,22.4µM*,?,-4.1%,5.1,-12.7%,-6.3

# High-throughput results from PubChem BioAssay.
